About 1,700 (3.3%) of roughly 52,000 compounds were called active. This is one part of a sample in which actives are shown more often than they occur. Values without a mark were called inactive. Cut-off read from the data, not from the text of the source: active = survival mostly below about 52% (no sharp cut-off); inactive = mostly above about 56%.
Test system: Wild type
Assay: growth inhibition of S. aureus wild type versus tarO mutant, primary screen, teichoic acid synthesis inhibitors, RN4220, OD600 (AID 463173)
Settings: S. aureus RN4220 wild type/DeltatarO growth, OD600, 18 h, hits give low values, screened at 18.75 µg/mL (by protocol)

With `COc1cccc(-c2nc(CSCC(=O)NCCc3ccc(Cl)cc3)c(C)o2)c1` the survival was -1% (active).
In the case of `Cc1cccc(-c2nc(CSCC(=O)NCCc3ccc(Cl)cc3)c(C)o2)c1`, the survival was -3% (active).
With `CC1CCCN(c2nc(-c3ccccc3O)nc3ccccc23)C1` (stereo unspecified) the survival was -3% (active).
In the case of `Cc1ccc(-c2nc(N3CCCC(C)C3)c3ccccc3n2)cc1` (stereo unspecified), the survival was -2% (active).
With `C=Cc1ccc(CN2C(=O)N(c3ccc(CC)cc3)S(=O)(=O)c3ccccc32)cc1` the survival was 1% (active).
For `COc1ccc(N2CCN(c3nc4ccc(C)cc4n4nnnc34)CC2)cc1`, the survival was -6% (active).
For `Cc1ccc2nc(N3CCN(c4ccc(F)cc4)CC3)c3nnnn3c2c1`, the survival was 14% (active).
With `COc1ccccc1CNc1nc2ccc(C)cc2n2nnnc12` the survival was -1% (active).
In the case of `Cc1ccc(-c2c(C(=O)N(C)Cc3ccccc3)oc(=O)c3ccccc23)cc1`, the survival was 11% (active).
`CCCCN(Cc1ccccc1)C(=O)c1oc(=O)c2ccccc2c1-c1ccc(C)cc1` was tested, and the survival was 0% (active).
`COc1cccc(C2=CC(c3cc(Br)ccc3F)n3nnnc3N2)c1` (stereo unspecified) was tested, and the survival was -4% (active).
`Cc1ccc2c(c1)-c1ncc(C(=O)c3ccccc3O)cc1CO2` was tested, and the survival was -7% (active).
`O=C(c1cnc2c(c1)COc1ccccc1-2)c1ccccc1O` was tested, and the survival was 5% (active).
With `CCOC(=O)c1ccc(N2CCN(c3cccc(OC)c3)CC2)c(NC(=O)Nc2ccc(OCC)cc2)c1` the survival was -6% (active).
For `O=C(NCc1ccccc1Br)c1ccc2c(c1)nc1n2CCOC1`, the survival was -3% (active).
For `CCOc1ccc(CNC(=O)c2ccc3c(c2)nc2n3CCOC2)cc1OC`, the survival was 1% (active).
`COc1ccc(CCNC(=O)c2ccc3c(c2)nc2n3CCOC2)cc1OC` was tested, and the survival was -4% (active).
For `CC1CCN(c2nc3ccccc3nc2SCC(=O)Nc2ccccc2C(C)C)CC1`, the survival was -16% (active).
In the case of `CCOc1ccccc1NC(=O)CSc1nc2ccccc2nc1N1CCOCC1`, the survival was -11% (active).
With `Cc1cccc(NC(=O)CSc2nc3ccccc3nc2N2CCC(C)CC2)c1` the survival was -9% (active).

Compared with `CCOc1ccc(CCNC(=O)CSCc2nc(-c3cccc(C)c3)oc2C)cc1OCC`, `COc1ccc(CCNC(=O)CSCc2nc(-c3cccc(C)c3)oc2C)cc1OC` is lower in survival: 80% for the first, 74% for the second.

Compared with `COc1ccc(-c2nc(CSCC(=O)NCCc3ccccc3)c(C)o2)cc1`, `COc1cccc(-c2nc(CS(=O)(=O)CC(=O)NCCc3ccc(Cl)cc3)c(C)o2)c1` is lower in survival: 95% for the first, 78% for the second.

First: COc1cc2[nH]c(=O)n(CCCC(=O)N(C)Cc3ccccc3)c(=O)c2cc1OC
Second: Cc1coc2c(C)c3oc(=O)c(CCC(=O)NCCc4ccccc4)c(C)c3cc12
The survival of the first is lower: 68% for the first, 84% for the second.

First: CN(C)c1ccc(-c2nnc3n(Cc4ccccc4)c(=O)c4ccccc4n23)cc1
Second: Cc1ccc(-c2c(C(=O)NCCc3ccccc3)oc(=O)c3ccccc23)cc1
The survival of the first is higher: 83% for the first, 79% for the second.

Going from `COc1ccc(N2CCN(C(=O)c3cccc(NC(=O)c4nsc5ccccc45)c3)CC2)cc1` to `COc1ccc(N2CCN(c3nc(-c4ccccc4F)nc4ccccc34)CC2)cc1`, the survival falls from 131% to 92%.

Compared with `O=C(NCc1ccc2c(c1)OCO2)C1CCN(c2ccc(S(=O)(=O)N3CCCC3)cc2)CC1`, `COc1ccc(C2=C(C)C(N3CCC(C(=O)NCc4ccco4)CC3)=NS2(=O)=O)cc1` is lower in survival: 101% for the first, 56% for the second.

Compared with `CC1CCCN(c2csc3ccccc3c2=O)C1` (stereo unspecified), `N#CCNC(=O)c1sc2ccccc2c1Cl` is higher in survival: 97% for the first, 107% for the second.

First: COc1ccccc1N1CCN(c2nc(-c3ccc(C)cc3)nc3ccccc23)CC1
Second: Cc1cccc(-c2nc(N3CCN(c4ccc(F)cc4)CC3)c3ccccc3n2)c1
The survival of the first is higher: 72% for the first, 64% for the second.

Compared with `Cc1nnc(NC(=O)CCCN2C(=O)/C(=C/c3cccs3)SC2=S)s1`, `Cn1cccc1-c1cc2n(n1)CCC(=O)N2CC(=O)Nc1ccc(F)cc1Cl` is lower in survival: 107% for the first, 63% for the second.

Compared with `COc1cc(C(=O)N2CC(=O)Nc3ccc(C)cc3C2c2ccc(F)cc2)cc(OC)c1OC` (stereo unspecified), `Cc1ccc(-c2c(C(=O)NCc3ccc(F)cc3)oc(=O)c3ccccc23)cc1` is lower in survival: 147% for the first, 76% for the second.

First: Cc1c(Cl)cccc1NC(=O)CCS(=O)(=O)c1ccc2c(c1)CC(C)N2C(=O)C1CC1 (stereo unspecified)
Second: CCOc1ccc(N(C)S(=O)(=O)c2ccc3c(c2)CCCN3C(C)=O)cc1
The survival of the first is higher: 85% for the first, 75% for the second.

First: Cc1ccc(-n2ncc3c(N4CCC(Cc5ccccc5)CC4)ncnc32)cc1
Second: Cc1ccc2nc(N3CCN(c4ccccc4)CC3)c3nnnn3c2c1
The survival of the first is lower: 70% for the first, 78% for the second.

Going from `CC(C)CC(NC(=O)C1CCCCC1)C(=O)Nc1cccc(C(F)(F)F)c1` (stereo unspecified) to `Cc1c(C(=O)N2CCC(C)CC2)c(S(=O)(=O)Nc2cccc(C(F)(F)F)c2)c(C)n1C`, the survival rises from 64% to 78%.

Compared with `C=Cc1ccc(CN2C(=O)N(c3cccc(Cl)c3)S(=O)(=O)c3ccccc32)cc1`, `C=Cc1ccc(CN2C(=O)N(c3ccc(C)c(C)c3)S(=O)(=O)c3ccccc32)cc1` is higher in survival: 57% for the first, 71% for the second.

Going from `COc1cccc(N2CCN(C(=O)c3cnc4c(C)cccn4c3=O)CC2)c1` to `CCOC(=O)c1ccc(N2CCN(c3ccc(F)cc3)CC2)c(NC(=O)Nc2cccc(OC)c2)c1`, the survival falls from 91% to 67%.

Compared with `Cc1ccc2nc(N3CCN(c4ccccc4F)CC3)c3nnnn3c2c1`, `COc1ccccc1N1CCN(c2nc3ccc(C)cc3n3nnnc23)CC1` is higher in survival: 76% for the first, 133% for the second.

Compared with `Cc1ccc(N2CCN(c3nc4ccc(C)cc4n4nnnc34)CC2)c(C)c1`, `COc1ccc(OC)c(CNc2nc3ccc(C)cc3n3nnnc23)c1` is higher in survival: 76% for the first, 85% for the second.

Compared with `Cc1ccc2nc(NCc3ccccc3Cl)c3nnnn3c2c1`, `Cc1ccc(C)c(NC(=O)CSc2nc3ccccc3nc2N2CCOCC2)c1` is lower in survival: 94% for the first, 76% for the second.

Going from `CCN(c1ccccc1)S(=O)(=O)c1ccc(-c2cc(C)no2)s1` to `Cc1cn2c(=O)cc(COc3ccccc3NC(=O)c3ccco3)nc2s1`, the survival falls from 159% to 83%.

First: NC(=S)N/N=C/c1ccccc1OCC(=O)O
Second: CCn1c(CC(=O)Nc2ccccc2)n[nH]c1=S
The survival of the first is lower: 96% for the first, 107% for the second.

Going from `Cc1ccc(NC(=O)Cn2ccn(-c3ccc(F)c(F)c3)c(=O)c2=O)cc1C` to `Cc1ccc(C)c(NC(=O)CSc2nc(-c3ccccc3)c(C#N)c(=O)[nH]2)c1`, the survival rises from 78% to 113%.

Going from `Cc1ccc(-c2c(C(=O)NCCc3ccc(Cl)cc3)oc(=O)c3ccccc23)cc1` to `Cc1ccc(CCNC(=O)c2oc(=O)c3ccccc3c2-c2ccc(C)cc2)cc1`, the survival falls from 57% to 17%.

Going from `COc1ccccc1CCNC(=O)c1ccc2c(c1)c(C)c(C)n2Cc1ccc(Cl)cc1` to `O=C(c1ccc2c(c1)N(Cc1ccc(Cl)cc1)C(=O)c1ccccc1S2=O)N1CCOCC1` (stereo unspecified), the survival rises from 77% to 83%.

Going from `CC1(C)Cc2ccccc2-c2nnc(-c3ccccc3)n21` to `Cc1ccc2c(c1)-c1nc(-c3ccccc3)cc(-c3ccccc3)c1CO2`, the survival falls from 95% to 79%.

First: Fc1ccc(Br)cc1C1C=C(c2ccc(Br)cc2)Nc2nnnn21 (stereo unspecified)
Second: COc1ccc(C2C=C(c3ccc(Br)cc3)Nc3nnnn32)c(OC)c1 (stereo unspecified)
The survival of the first is higher: 81% for the first, 66% for the second.

Going from `Cc1ccc(S(=O)(=O)N2CCCc3cc(NC(=O)c4ccc(C(F)(F)F)cc4)ccc32)cc1` to `CCOC(=O)c1ccc(N2CCN(c3cccc(Cl)c3)CC2)c(NC(=O)Nc2ccc(Cl)cc2)c1`, the survival falls from 110% to 76%.

First: O=C(c1cnc2c(c1)COc1ccc(Cl)cc1-2)c1ccccc1O
Second: Cc1cc(O)c(C(=O)c2cnc3c(c2)COc2ccccc2-3)cc1Cl
The survival of the first is higher: 131% for the first, 64% for the second.

Compared with `Cc1ccc2c(c1)-c1ncc(C(=O)c3cc(Br)ccc3O)cc1CO2`, `Cc1ccc(C)c(CNC(=O)c2ccc3c(c2)nc2n3CCOC2)c1` is higher in survival: 56% for the first, 63% for the second.

Going from `Cc1ccc(NS(=O)(=O)c2cc3[nH]c(=O)c(=O)[nH]c3cc2C)cc1N(C)C` to `O=c1[nH]c2ccccc2c(O)c1-c1nc2ccccc2c(=O)[nH]1`, the survival rises from 81% to 109%.

First: CC1(CCC(=O)O)NNC(=S)NN1
Second: CC(=O)N1SC(N)=NC1c1ccccc1 (stereo unspecified)
The survival of the first is lower: 101% for the first, 111% for the second.

First: Cc1nn(C(=O)c2cccc(F)c2)c(C)c1S(=O)(=O)N1CCCCCC1
Second: Cc1cccc(NC(=O)CSc2nc3ccccc3nc2N2CCCCC2)c1C
The survival of the first is higher: 84% for the first, 70% for the second.

Going from `Fc1cccc(NCc2cccn2-c2nnc(N3CCOCC3)s2)c1` to `Cc1cccc(NC(=O)CSc2nc3ccccc3nc2N2CCOCC2)c1C`, the survival falls from 77% to 65%.

First: CCOc1ccc(CCNC(=O)c2ccc3c(c2)nc2n3CCOC2)cc1OCC
Second: CCOc1ccc(CNC(=O)c2ccc3c(c2)nc2n3CCOC2)cc1
The survival of the first is higher: 63% for the first, 57% for the second.

Going from `CCOc1ccc(CNC(=O)c2ccc3c(c2)nc2n3CCC(C)C2)cc1OC` (stereo unspecified) to `COc1ccc(CCNC(=O)c2ccc3c(c2)nc2n3CCCCC2)cc1OC`, the survival rises from 73% to 84%.

Compared with `O=C(NCc1ccccc1)c1ccc2c(c1)nc1n2CCOC1`, `Cc1ccc(NC(=O)CSc2nc3ccccc3nc2N2CCOCC2)cc1` is lower in survival: 82% for the first, 59% for the second.

Going from `COc1cccc(NC(=O)CSc2nnc(-c3cccc(OC)c3)o2)c1` to `CCOc1ccc(NC(=O)CSc2nc3ccccc3nc2N2CCOCC2)cc1`, the survival rises from 90% to 112%.

First: Cc1cn2c(=O)cc(COC(=O)c3cccc(NC(=O)c4ccccc4C)c3)nc2s1
Second: Cc1ccc2c(=O)c(C(=O)c3ccccc3)cn(CC(=O)Nc3ccccc3C)c2n1
The survival of the first is higher: 71% for the first, 65% for the second.

Going from `COc1ccccc1CNc1ccc(-c2nc(-c3ccccn3)no2)cc1[N+](=O)[O-]` to `CC(=O)Nc1ccc(NC(=O)CSc2nc3ccccc3nc2N2CCC(C)CC2)cc1`, the survival rises from 77% to 80%.

From PubChem BioAssay AID463173 (ICCB-Longwood Screening Facility, Harvard Medical School, 2010)
